Shown are actives, neighbours in structure and some others; about 1.2% of the full set was active somewhere.
RGS8-Gao reg – regulators of human RGS8-Galphao interaction | multiplexed bead flow cytometry, RGS8-Galphao binding; actives lie on both sides | 0.34% of 220,000 active | AID 1423 | response (percent of control binding), % at 10 µM | P09471; in the data active means response below about 60% or above about 140%; inactive means in between;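 further: Galphao activated as the GDP aluminium fluoride complex binding bead-coupled RGS8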
Target sequence (P09471 whole entry, looked up): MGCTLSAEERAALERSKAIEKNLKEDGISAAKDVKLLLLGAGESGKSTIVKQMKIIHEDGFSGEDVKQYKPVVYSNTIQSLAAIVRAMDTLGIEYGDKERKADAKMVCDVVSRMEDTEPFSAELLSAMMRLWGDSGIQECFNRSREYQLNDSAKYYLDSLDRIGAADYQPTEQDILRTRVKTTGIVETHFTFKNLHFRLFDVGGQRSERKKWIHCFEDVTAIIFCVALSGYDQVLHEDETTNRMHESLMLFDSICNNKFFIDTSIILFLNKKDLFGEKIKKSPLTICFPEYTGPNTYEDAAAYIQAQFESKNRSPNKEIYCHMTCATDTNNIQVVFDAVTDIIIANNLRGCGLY
RGS4-Gao reg – human RGS4-Galphao interaction regulation | Multiplexed bead flow cytometry, RGS4-Galphao binding; actives lie on both sides | binding response (% of control), % at 10 µM | 0.33% of 220,000 active; in the data active means binding response below about 49% or above about 150%; inactive means in between;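 further: fluorescent Galphao activated with aluminum fluoride binding bead-coupled RGS4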
RGS7-Gao – modulates binding of RGS7 to human Galphao. 0.35% of 220,000 active. P09471. Multiplexed bead flow cytometry; actives lie on both sides. binding response (% of control), % at 10 µM. AID 1439; in the data active means binding response below about 49% or above about 150%; inconclusive means no clear call, values can overlap the other calls; inactive means in between;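 further: fluorescent Galphao held in activated GDP-AlF4 state binding bead-coupled RGS7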
Avidin fluor – avidin bead compound fluorescence profile; Avidin beads, compound fluorescence 488/530 nm, flow cytometry; stronger effect = higher value; AID 1775; fluorescence (KMESF) at 10 µM; 0.38% of 220,000 active; in the data active means fluorescence above about 47
RGS16-Gao – RGS16-Galphao interaction regulator (human); bead-based flow cytometry RGS16-Galphao binding, fluorescence; actives lie on both sides; O15492+P09471; 0.38% of 220,000 active; AID 1441; binding response (% of control), % at 10 µM;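 further: Galphao activated by GDP with aluminum fluoride before binding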
GSH bead fluor – compound fluoresces at 488/530 nm on GSH beads. GSH beads flow cytometry, compound fluorescence 488/530 nm; stronger effect = higher value. 0.25% of 190,000 active. fluorescence (KMESF) at 10 µM. AID 1776; in the data active means fluorescence above about 89;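 further: glutathione beads carrying GST-tagged Bcl family fusion proteins plus one bare bead set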
RGS4-Gao HTS – modulates binding between human RGS4 and Galphao. multiplexed bead flow cytometry, RGS–Galpha-o binding. RGS4–Galpha-o binding response, % at 10 µM. AID 1504. shares compounds with RGS16-Gao. 99% of 1,600 active;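 further: fluorescently labeled Galpha-o bound to GDP with aluminium fluoride binding biotinylated RGS beads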
Biotin-avidin – counter-screen: compounds disrupting biotin binding to avidin beads. shares compounds with RGS16-Gao. 1,700 tested, under 10 active. inhibition, % at 10 µM. streptavidin beads, fluorescein-biotin binding, flow cytometry;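 active means inhibition above 50%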;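 further: median green fluorescence of gated singlet beads compared with DMSO control wells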
RGS8-Gao confirm – RGS8-Galphao interaction regulation, single point confirmation; shares compounds with RGS16-Gao; bead-based flow cytometry RGS8-Galphao binding, fluorescence; actives lie on both sides; binding response (% of control), % at 10 µM; 3% of 1,700 active; AID 1836; in the data active means binding response below about 72% or above about 130%; inactive means in between;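 further: Galphao activated as GDP AlF4 complex before binding bead RGS8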
RGS7-Gao single – RGS7-Galphao interaction regulation, single point confirmation. shares compounds with RGS16-Gao. bead-based flow cytometry RGS7-Galphao binding; actives lie on both sides. response (percent of control binding), % at 10 µM. 7.8% of 1,700 active. AID 1837; in the data active means response below about 75% or above about 130%; inactive means in between;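 further: fluorescent Galphao activated with GDP and aluminum fluoride binding bead-coupled RGS7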
RGS16-Gao conf – RGS16-Galphao interaction regulation, single point confirmation; shares compounds with RGS16-Gao; response (% of control binding), % at 10 µM; bead-based flow cytometry, RGS16-Galphao binding; actives lie on both sides; 4% of 1,700 active; in the data active means response below about 74% or above about 130%; inactive means in between;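 further: Galphao activated as the GDP aluminium fluoride complex binding bead-coupled RGS16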
RGS4-Gao single – confirmation of regulators of human RGS4-Galphao interaction; shares compounds with RGS16-Gao; RGS4-Galphao binding, multiplexed bead flow cytometry; actives lie on both sides; binding response (% of control), % at 10 µM; 4% of 1,700 active; AID 1840; in the data active means binding response below about 74% or above about 130%; inactive means in between
RGS19-Gao conf – confirmation of regulators of human RGS19-Galphao interaction; shares compounds with RGS16-Gao; bead-based flow cytometry RGS19-Galphao binding; actives lie on both sides; 5% of 1,700 active; response (percent of control binding), % at 10 µM; in the data active means response below about 50% or above about 160%; inactive means in between
Hits are given with their value; 0 = inactive; ? = inconclusive; - = not tested or not shown; [ ] = remark or other dose. Unless noted, how the calls were made is not given here.

SMILES	RGS8-Gao reg	RGS4-Gao reg	RGS7-Gao	Avidin fluor	RGS16-Gao	GSH bead fluor	Biotin-avidin	RGS8-Gao confirm	RGS7-Gao single	RGS16-Gao conf	RGS4-Gao single	RGS19-Gao conf	others
CCC(OC(=O)c1cc2sccc2n1C)C(=O)NCC1CCCO1 (stereo unspecified)	0	190[activator]	161[activator]	47	203[activator]	0	0	0	0	0	0	0
Cc1cc(C)n(C(=O)COc2ccc([N+](=O)[O-])cc2)n1	0	0	0	0	0	0	-	-	-	-	-	-
COc1ccc(C)cc1NC(=O)C(Sc1nnc(Nc2cc(C)ccc2OC)s1)c1ccccc1 (stereo unspecified)	3.4	11	7.2	0	-13	0	0	0	0	0	0	0
COC(=O)c1ccccc1NC(=S)N1CCN(c2ccc(OC)cc2)CC1	0	0	?	0	0	0	-	-	-	-	-	-
Cc1cc(C)c(C(=O)CSc2nnc(C)c(=O)[nH]2)cc1C	0	0	0	0	0	0	-	-	-	-	-	-
Cc1ccc(CNC(=O)Cn2cccc2C(=O)c2ccccc2)cc1	-	0	0	-	-	0	0	0	0	0	0	0
Cc1ccc(OCC(=O)NNC(=O)C(=O)N2CCCC2)c(C)c1	0	0	0	0	243.7[activator]	0	0	0	0	0	0	0	RGS4-Gao HTS=118.0
Cc1ccc(C)c(Sc2ccc(NC(=O)CCl)cc2)c1	0	0	0	0	299.1[activator]	0	-	-	-	-	-	-	RGS4-Gao HTS=114.8
N#Cc1ccc(NC(=O)Nc2cccc(C#N)c2)cc1	0	0	?	0	0	-	-	-	-	-	-	-
COC(=O)c1sccc1-n1cccc1C(=O)C(=O)N1CCOCC1	0	0	0	0	0	0	-	-	-	-	-	-
CCCCNC1CCS(=O)(=O)C1 (stereo unspecified)	-	-	-	-	-	0	0	0	0	0	0	0
CCc1nnc(NC(=O)CCc2ccc(C)o2)s1	151[activator]	170[activator]	158[activator]	0	0	0	0	0	0	0	0	0
COc1c(Br)cc([N+](=O)[O-])c(OC)c1C(=O)NC(=O)Nc1nc(C)cc(C)n1	0	0	?	0	0	-	-	-	-	-	-	-
CN(Cc1ccc(Cl)s1)C(=O)CCl	0	0	?	0	0	0	-	-	-	-	-	-
CCOC(=O)C1C(c2ccc(O)c(O)c2)NC(=S)NC1(O)C(F)(F)F (stereo unspecified)	0	18	34	0	0	0	0	0	0	0	0	0
O=C(NCCN1CCN(Cc2ccc([N+](=O)[O-])cc2)CC1)C(=O)Nc1ccccc1	0	0	0	0	0	0	-	-	-	-	-	-
CC1(C)CC(=O)C2=C(C1)Nc1ccccc1NC2c1cccnc1 (stereo unspecified)	0	0	0	0	0	0	-	-	-	-	-	-
CSC1=NSC2=NC(=O)/C(=C/c3coc4ccccc4c3=O)C(=N)N12	0	0	174[activator]	94	0	0	-	-	-	-	-	-	RGS4-Gao HTS=150
COc1cc(/C=N/Nc2nc3ccccc3s2)cc([N+](=O)[O-])c1O	-	-	-	-	-	-	0	0	0	0	0	0
